Out of some 310,000 compounds screened, about 14,000 (4.5%) showed an effect of 50% or more. The effect is printed as a negative number. For the sample, strong results were picked, then their nearest neighbours and some compounds at random.
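Note: peak tail current of the secondary pulse compared with the same well before compound.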

Chain of human ether-à-go-go-related gene (hERG) potassium channel (Q12809 whole entry, looked up): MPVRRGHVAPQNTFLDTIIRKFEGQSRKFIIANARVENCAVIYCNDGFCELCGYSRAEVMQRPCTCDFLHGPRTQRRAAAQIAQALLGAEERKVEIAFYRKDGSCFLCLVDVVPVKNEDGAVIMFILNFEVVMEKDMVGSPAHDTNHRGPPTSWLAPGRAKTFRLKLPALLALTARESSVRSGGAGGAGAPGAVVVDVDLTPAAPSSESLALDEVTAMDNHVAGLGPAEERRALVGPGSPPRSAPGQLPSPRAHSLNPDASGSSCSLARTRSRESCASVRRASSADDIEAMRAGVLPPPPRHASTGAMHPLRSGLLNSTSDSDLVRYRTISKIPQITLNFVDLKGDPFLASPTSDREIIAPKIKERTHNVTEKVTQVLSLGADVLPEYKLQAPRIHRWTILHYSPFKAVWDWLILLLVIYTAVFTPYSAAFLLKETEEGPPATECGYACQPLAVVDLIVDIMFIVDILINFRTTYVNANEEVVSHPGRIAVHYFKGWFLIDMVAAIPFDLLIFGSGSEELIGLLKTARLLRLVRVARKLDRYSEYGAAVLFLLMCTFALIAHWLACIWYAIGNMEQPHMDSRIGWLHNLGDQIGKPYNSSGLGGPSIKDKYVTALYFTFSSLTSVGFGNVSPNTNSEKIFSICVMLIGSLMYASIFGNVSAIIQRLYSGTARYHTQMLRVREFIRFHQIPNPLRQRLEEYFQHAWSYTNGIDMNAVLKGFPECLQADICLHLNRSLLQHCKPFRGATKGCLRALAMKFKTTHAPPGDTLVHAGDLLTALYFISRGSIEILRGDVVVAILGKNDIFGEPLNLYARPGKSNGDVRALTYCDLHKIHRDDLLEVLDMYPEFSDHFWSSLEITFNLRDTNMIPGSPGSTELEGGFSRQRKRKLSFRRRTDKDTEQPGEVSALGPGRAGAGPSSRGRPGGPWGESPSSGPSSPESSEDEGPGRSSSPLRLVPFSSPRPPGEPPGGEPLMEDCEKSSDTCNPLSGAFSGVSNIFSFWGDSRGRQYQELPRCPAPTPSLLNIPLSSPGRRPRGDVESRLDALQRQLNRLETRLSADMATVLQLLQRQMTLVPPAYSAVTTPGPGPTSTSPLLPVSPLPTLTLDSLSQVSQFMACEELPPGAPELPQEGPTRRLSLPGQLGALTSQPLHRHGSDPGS

The experiment addresses human ether-à-go-go-related gene (hERG) potassium channel (human, UniProt Q12809). Put plainly: primary screen, population patch clamp on CHO cells stably expressing hERG; higher = less effect of the substance.
With `CC(C)CN(C(=O)COC(=O)/C=C/c1ccccc1)C1CCS(=O)(=O)C1` (centres unmarked), the “hERG current change (%, negative = inhibition) at 10uM” value is -10.7%. For `CCNC(=O)NC(=O)C(C)OC(=O)Cc1coc2cc3c(cc12)CCC3` (centres unmarked) the value was 26.6%; for `Nc1cc(-c2nn[nH]n2)ccc1F`, 11.6%; for `CCCC(=O)OCCn1c(Br)nc2c1c(=O)[nH]c(=O)n2C`, 16.9%.

In the case of `c1ccc2c(CCNc3ncnc4nc[nH]c34)cccc2c1`, the “hERG current change (%, negative = inhibition) at 10uM” value amounted to -6.53%. For the compound `COc1cc(C(C)=O)ccc1OCCCN1CCC(Cc2ccccc2)CC1.O=C(O)C(=O)O`, the “hERG current change (%, negative = inhibition) at 10uM” value was -77.9%. Regarding `N#C/C(=C/c1ccc(Sc2nc3ccccc3[nH]2)o1)c1ccccc1F`, the “hERG current change (%, negative = inhibition) at 10uM” value is reported as -7.86%. For `CC(CCN1CCN=C1Nc1ccccc1)c1ccccc1` (centres unmarked) the value was -33.8%; for `Cc1cc(C)nc(/N=C(\N)N2CCCCCC2)n1`, -3.86%; for `O=C1CCCc2c1cc(C(=O)NCc1ccco1)c(=O)n2-c1ccc(Cl)cc1`, -69.3%. For `Cc1sc2ncnc(N3CCC(C(=O)N(C)CC(=O)Nc4ccccc4Cl)CC3)c2c1C` the value was -67.7%. For `O=C(CN1CCC(C(=O)c2ccc(F)cc2)CC1)Nc1ccc(F)cc1` the value was -64.7%. As to `Cc1ccc2c(c1)NC(=O)C(CC(=O)NCCCN1CCCCC1)O2` (centres unmarked), the “hERG current change (%, negative = inhibition) at 10uM” value was -0.113%.

In the case of `CCCCSc1nnc([C@@H]2CCCN2C(=O)OC(C)(C)C)o1`, the “hERG current change (%, negative = inhibition) at 10uM” value is -12.2%.

With `COc1ccc(C2=CC(=O)C[C@H](c3ccc(Cl)cc3)C2)cn1`, the “hERG current change (%, negative = inhibition) at 10uM” value was -12.4%. For `Cc1nc(N)nc(COc2ccccc2)n1` the value was 16.6%; for `CC(C)CN(C(=O)COC(=O)c1ccc([N+](=O)[O-])o1)C1CCS(=O)(=O)C1` (centres unmarked), -31.8%. Next, `CCOC(=O)CC(NC(C)=O)c1ccc([N+](=O)[O-])cc1` (centres unmarked): -1.79%; `CC(C)CN(CCCNC(=O)CN1C(=O)COc2ccc(S(=O)(=O)N3CCCCCC3)cc21)CC(C)C`: -52%. For `Cc1ccc2nc(Nc3ncc4c(n3)CC(C)(C)CC4=O)nc(C)c2c1` the value was 15.3%.

Regarding `O=C(Cc1ccccc1[N+](=O)[O-])NC1CCN(Cc2ccccc2)CC1`, the “hERG current change (%, negative = inhibition) at 10uM” value is -1.68%. Next, `CCOc1ccc2oc(C(=O)NCC(C)(C)CN(C)C)c(C)c2c1.Cl`: -54.5%. For `COc1ccc(C2=NN(C(=O)CN3CCOCC3)C(c3nc4ccccc4[nH]3)C2)cc1` (centres unmarked) the value was -8.74%. `COc1ccc2oc(=O)c(C(=O)N3CCCc4ccccc43)cc2c1`: the “hERG current change (%, negative = inhibition) at 10uM” value is -63.1%. Regarding `C=CCOc1ccc(/C=N/NC(=O)C(=O)N2CCCCCC2)cc1OC`, the “hERG current change (%, negative = inhibition) at 10uM” value is recorded as 16.5%. Next, `CC(NC(=O)Nc1cccc(Cl)c1)C(c1cccs1)N1CCCC1` (centres unmarked): -22.8%; `CCOC(=O)c1[nH]c2ccc(F)cc2c1NC(=O)CN1CCc2cc(OC)c(OC)cc2C1`: -0.0862%.

Take `Clc1ccc(Nc2nc(NCCN3CCOCC3)nc(N3CCOCC3)n2)cc1`: the “hERG current change (%, negative = inhibition) at 10uM” value is recorded as -56%. For `CC1(C)CC(=O)C=C(Nc2ccc3c(c2)CCC3)C1` the value was -2.73%; for `CC(=O)c1ccc(OCC(O)CN2CCN(c3ccccn3)CC2)cc1.Cl` (centres unmarked), -25.8%.

In the case of `CNC(=O)Nc1ccc(Cl)cc1`, the “hERG current change (%, negative = inhibition) at 10uM” value is reported as 7.56%.

In the case of `O=C(O)CCC(=O)NNC(=O)c1cccc(Br)c1`, the “hERG current change (%, negative = inhibition) at 10uM” value is -0.791%. For `CS(=O)(=O)Nc1ccc(C2=NN(C(=O)C3CCCCC3)C(c3cccs3)C2)cc1` (centres unmarked) the value was -22.8%; for `Cl.OCCNCc1cc(Br)ccc1OCc1ccccc1`, -55.7%. For `CC(C)NC(=O)CN(Cc1ccc2c(c1)OCO2)C(=O)CCC(=O)Nc1ccccn1` the value was 1.7%; for `COCCn1c(SCC(=O)NC2CCCC2)nnc1C(C)C`, 22.6%; for `CC1=NN(c2ccccc2)C(=O)/C1=C/c1c(O)n(-c2ccc(F)cc2)[nH]c1=O`, 46%. Next, `COc1ccc(CCNC(=O)C2CCN(S(=O)(=O)c3ccc4nc5c(c(C(=O)O)c4c3)CCCC5)CC2)cc1OC`: 1.65%; `Nc1nc(CN2CCN(c3ccccc3)CC2)nc(Nc2ccc(Cl)cc2)n1`: -76%. As for `Cc1csc(CN(C)C(=O)CC2C(=O)NCCN2Cc2ccc(F)c(F)c2)n1` (centres unmarked), the “hERG current change (%, negative = inhibition) at 10uM” value worked out at 6.02%.

Turning to `CC(C)NC(=O)CSCc1ccccc1Cl`, the “hERG current change (%, negative = inhibition) at 10uM” value was 12.9%.

In the case of `CCN(CC)CCCOC(=O)C(OC(C)C)(c1ccccc1)c1ccccc1.Cl`, the “hERG current change (%, negative = inhibition) at 10uM” value is reported as -31.9%. As to `CCOc1ccc(N2CC(C(=O)NNC(=O)c3ccc(F)cc3)CC2=O)cc1` (centres unmarked), the “hERG current change (%, negative = inhibition) at 10uM” value is on record as -25.4%.

For `COc1ccc(C(=O)N2CCN(c3ccccc3Cl)CC2)cc1S(=O)(=O)NC1CC1`, the “hERG current change (%, negative = inhibition) at 10uM” value is listed as -32.7%. Next, `COc1cc(/C=C/C(=O)O)ccc1OCc1ccc([N+](=O)[O-])cc1`: 21.8%; `COc1cc(CCN2C(=O)c3cccc4cccc(c34)C2=O)c(S(=O)(=O)NCCO)cc1OC`: -23.8%.

Consider `Cc1cccc(CCN(Cc2cc3cccc(C)c3[nH]c2=O)C(=O)N2CCOCC2)c1`, for which the “hERG current change (%, negative = inhibition) at 10uM” value was -29.4%.

Take `O=C(NCc1cccs1)c1ccccc1[N+](=O)[O-]`: the “hERG current change (%, negative = inhibition) at 10uM” value is recorded as -11.4%. Consider `Cc1cc(OCCCC(=O)NCCN2C(=O)S/C(=C\c3cccnc3)C2=O)ccc1Cl`, for which the “hERG current change (%, negative = inhibition) at 10uM” value came to -6.35%. Regarding `O=C(COC(=O)c1cccnc1Cl)NCC1CCCO1` (centres unmarked), the “hERG current change (%, negative = inhibition) at 10uM” value came out at 10.8%. Next, `COCC(=O)Nc1nnc(SCC(=O)N2C(C)CCCC2C)s1` (centres unmarked): 15.2%; `N#C/C(=C\c1ccc([N+](=O)[O-])cc1)C(=O)NCCCn1ccnc1`: -59.5%. Next, `CCOC(=O)C1CCCN(Cc2ccc(O)c(OC)c2)C1` (centres unmarked): -6.59%. Next, `Clc1ccc(OCCn2ccnc2)c(Cl)c1`: -18.9%; `Cc1ccc(CSc2nnc3ccc(-c4ccncc4)nn23)cc1`: -42.4%; `COc1ccc(CCNC(=O)CCN2C(=O)[C@@H]3Cc4ccccc4CN3C2=O)cc1`: -28.3%.

For `c1ccc2c(c1)[nH]c1c(N3CCCC3)ncnc12`, the “hERG current change (%, negative = inhibition) at 10uM” value is reported as -15.2%.

With `CCS(=O)(=O)c1ccc(O)c(NC(=O)COc2ccc(Br)cc2)c1`, the “hERG current change (%, negative = inhibition) at 10uM” value is -3.73%. For `Cc1cc(NC(=O)C23CCC(C)(C(=O)O2)C3(C)C)no1` (centres unmarked) the value was 12%; for `Cc1c(C(=O)NC2CCOC2)oc2c(F)cccc12` (centres unmarked), 30.1%; for `C[n+]1ccccc1C1CCCC/C1=N\Nc1ccc([N+](=O)[O-])cc1[N+](=O)[O-].[I-]` (centres unmarked), -11.8%.

`C=CCn1c(COc2cccc3ccc(C)nc23)nnc1SCC(=O)OC`: the “hERG current change (%, negative = inhibition) at 10uM” value stood at -0.175%. For `O=C(NCCCNc1ccc(C(F)(F)F)cc1[N+](=O)[O-])c1cc(F)c(F)cc1Cl` the value was -15.7%.

In the case of `O=C1C(CSCc2ccccc2)NC(=S)N1c1ccccc1` (centres unmarked), the “hERG current change (%, negative = inhibition) at 10uM” value is 16%. As to `CC(=O)NCCOC(=O)c1nn(Cc2ccccc2)c(=O)c2ccccc12`, the “hERG current change (%, negative = inhibition) at 10uM” value came out at -22.4%. Regarding `O=C(CN1CCN(C(=O)c2cncn2-c2ccccc2)CC1)Nc1ccccc1Cl`, the “hERG current change (%, negative = inhibition) at 10uM” value is on record as -77.3%.

Turning to `COc1ccc2c(c1)cc1n2CCN=C1NCCO.Cl`, the “hERG current change (%, negative = inhibition) at 10uM” value came out at -10.2%.

As to `Cc1ccc(S(=O)(=O)NCCC(=O)OCc2ccc([N+](=O)[O-])cc2)cc1C`, the “hERG current change (%, negative = inhibition) at 10uM” value was -42.3%. Next, `Cc1cc(C)cc(OCC(=O)N/N=C/c2ccco2)c1`: 37.4%. Next, `CCc1ccc(CN(C)CCc2ccccn2)cc1`: -62.6%. Turning to `O=C(CN(Cc1ccco1)C(=O)CNS(=O)(=O)c1ccc(Cl)cc1)NCc1ccco1`, the “hERG current change (%, negative = inhibition) at 10uM” value is recorded as -55.4%. Turning to `O=C(c1ccco1)N1CCN(c2ncnc3sc4c(c23)CCC4)CC1`, the “hERG current change (%, negative = inhibition) at 10uM” value is on record as -56.6%.

Take `COc1cc(C(=O)Nc2ccc(S(=O)(=O)N3CCc4ccccc43)cc2)cc(OC)c1OC`: the “hERG current change (%, negative = inhibition) at 10uM” value is -4.14%. Next, `COc1cccc(OCC(=O)N2CCN(C)CC2)c1`: -10.1%; `Cc1ccc(-n2cc(CNC(C)c3cnn(C)c3)c(-c3ccc(F)cc3)n2)cc1` (centres unmarked): -40%; `CCN(CC)CCCNC(=O)Cn1cnc2sc(C)c(S(=O)(=O)N3CCC(C)CC3)c2c1=O`: 11.1%. For `O=C(c1ccc(F)c(F)c1)N1CCC2(CC1)NCCc1[nH]cnc12` the value was 10.3%; for `O=C(/C=C/c1ccc2c(c1)OCO2)c1cccnc1`, -27.8%; for `CCCCN(C)C1CCN(C(=S)Nc2ccc(OC)cc2)CC1`, -26%. For the compound `Cc1cccc(CN2CCN(Cc3ccc(Cl)cc3)CC2)c1.O=C(O)C(=O)O`, the “hERG current change (%, negative = inhibition) at 10uM” value is recorded as -40%.

On to `C=CCNC(=O)c1ccc(N(C)S(=O)(=O)c2ccc(OC)cc2)cc1`, for which the “hERG current change (%, negative = inhibition) at 10uM” value is recorded as -57.4%. For `COc1cccc(-c2nn(CCC#N)cc2C(=O)Nc2ccccc2Cl)c1` the value was 5.09%; for `CCN1CCC(CNCc2cn(-c3ccc(OC)cc3)nc2-c2ccccc2Cl)C1` (centres unmarked), -9.43%. `O=C(O)c1ccc(Oc2ccc(S(=O)(=O)c3ccc(C(=O)O)c(C(=O)O)c3)cc2)cc1`: the “hERG current change (%, negative = inhibition) at 10uM” value is given as 9.42%. Next, `CC(C)c1nc(SCc2ccccn2)c2c(=O)n(C)c(=O)n(C)c2n1`: 5.32%.

With `Cc1cc(C)cc(C(=O)N2CCN(Cc3ccc4c(c3)OCO4)CC2)c1`, the “hERG current change (%, negative = inhibition) at 10uM” value is reported as -20.1%.
